Measured values: PubChem BioAssay (NCI)
The panel holds about 79,000 compounds, 15% with a hit somewhere; the sample as a whole holds those more often. Cut-off read from the data, not from the text of the source: active = growth inhibition above about 70%; inactive = the rest.

Experiments:
[1] = NCI Yeast Anticancer Drug Screen. Data for the rad50 strain (AID 155);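 note: 0% = growth of vehicle-only cultures of the same strain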; settings: S. cerevisiae rad50 strain growth inhibition; at 50.0 µM; active compounds read high
Summary of the method: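 Vehicle-treated cultures provide the reference for the growth inhibition reported for compound-exposed, repair-deficient yeast.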

[2] = NCI Yeast Anticancer Drug Screen. Data for the mec2-1 strain (AID 157); settings: S. cerevisiae mec2-1 strain, at 50.0 µM, active compounds read high
Summary of the method: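 Readout is yeast growth inhibition, normalised to vehicle-treated controls, in the mec2-1 strain exposed to compound.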

[3] = NCI Yeast Anticancer Drug Screen. Data for the sgs1 mgt1 strain (AID 161);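 note: 0% = growth of cultures given vehicle only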; settings: S. cerevisiae sgs1 mgt1 strain, at 50.0 µM, active compounds read high
Summary of the method: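 This yeast growth screen uses a strain with defined DNA-repair lesions; compound-treated growth is compared with vehicle-treated growth.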

[4] = NCI Yeast Anticancer Drug Screen. Data for the cln2 rad14 strain (AID 165);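 note: 0% = growth equal to vehicle treated cultures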; settings: S. cerevisiae cln2 rad14 strain, at 50.0 µM, active compounds read high
Summary of the method: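 Relative to vehicle controls, growth inhibition of compound-treated cln2 rad14 yeast was recorded.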

[5] = NCI Yeast Anticancer Drug Screen. Data for the bub3 strain (AID 167); settings: S. cerevisiae bub3 mutant strain, at 50.0 µM, active compounds read high
Summary of the method: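 Mutant yeast screening strain plus compound; vehicle-treated cultures serve as the 0% inhibition reference.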

[6] = NCI Yeast Anticancer Drug Screen. Data for the mlh1 rad18 strain (AID 175); settings: S. cerevisiae mlh1 rad18 strain growth inhibition; at 50.0 µM; active compounds read high
Summary of the method: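 Test agents were incubated with a yeast strain of defined genotype (DNA damage repair defect). Inhibition of growth was derived by comparison with vehicle-exposed cultures.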

Measured: growth inhibition

NC(Cc1ccsc1)C(=O)O (stereo unspecified)
inactive: [1] 0.15% | [2] 10.7% | [3] -22.7% | [4] -45.2% | [5] 20.5% | [6] -30.8%

CC1OC(OC2C(CO)OC(O[C@H]3CC[C@@]4(C)C(=CC[C@H]5[C@@H]6C[C@@H]7O[C@]8(CC[C@@H](C)CN8)[C@@H](C)[C@@H]7[C@@]6(C)CC[C@@H]54)C3)C(O)C2O)C(O)C(O)C1O (stereo partly specified)
inactive: [1] -17.1% | [2] -26.6% | [3] -0.75% | [4] 15.2% | [5] 6.1% | [6] 1.7%

Cc1c2n(c(=O)[nH]c1=O)C1OC(CO)C(N=[N+]=[N-])C1O2 (stereo unspecified)
inactive: [1] -5.5% | [2] -15.9% | [3] -42% | [4] -12.3% | [5] -39.2% | [6] -32.2%

N/C([S-])=N/N=c1\c(O)c(O)\c1=N/N=C(/N)[S-].[Cu+2]
inactive: [1] -8.6% | [2] -6.6% | [3] -7% | [4] -2.7% | [5] -10.3% | [6] -12.7%

CCC(C(=O)NC1c2ccccc2Oc2ccccc21)c1ccccc1 (stereo unspecified)
inactive: [1] -0.85% | [2] -9.85% | [3] 0.55% | [4] -12.4% | [5] 4.5% | [6] -2.5%

COC(=O)CCC(=O)CN1C(=O)c2ccccc2C1=O
inactive: [1] 14.8% | [2] 9.1% | [3] 4% | [4] 11.5% | [5] 14.1% | [6] 1.5%

Nc1c(Cl)ncnc1Cl
inactive: [1] -13.8% | [2] 8.3% | [3] -16.4% | [4] -0.65% | [5] 19.7% | [6] -39.7%

CCOC(=O)Nc1nc2ccccc2n1CN1CCOCC1
inactive: [1] -32.1% | [2] -11.9% | [3] -18.9% | [4] -14.9% | [5] -5.35% | [6] -7.8%

COC(=O)C1C(O)CCC2CN3CCc4c([nH]c5cccc(OC)c45)C3CC21 (stereo unspecified)
inactive: [1] -3.7% | [2] -14.8% | [3] 14.3% | [4] 7.85% | [5] 2% | [6] -78.7%

C=C1/C=C/C=C(/C)C(=O)Nc2c(C=O)c(O)c3c4c(c(C)c(O)c3c2O)OC(C)(O/C=C/C(OC)C(C)C(OC(C)=O)C(C)C(O)C(C)C1O)C4=O (stereo unspecified)
inactive: [1] 24.1% | [2] 33.5% | [3] 16.4% | [4] 34.2% | [5] 20.4% | [6] 32.5%

CC(C)(C)CC(=O)Nc1ccccc1
inactive: [1] 28.9% | [2] -4.15% | [3] -17.1% | [4] 13.7% | [5] -8.9% | [6] 9.25%

CCc1ccccc1NC(=O)C(=O)C1C(=O)N(c2ccccc2)N=C1N (stereo unspecified)
inactive: [1] -10.2% | [2] -31.4% | [3] -3% | [4] 21.4% | [5] -34.5% | [6] -22%

CSc1nc(=S)c2[nH]c(=S)[nH]c2[nH]1
inactive: [1] -1.2% | [2] 11.4% | [3] -6.5% | [4] -35.9% | [5] 21.5% | [6] 4.05%

COc1ccc2oc3cc(NCCN(C)C)ccc3c(=O)c2c1
inactive: [1] -4.65% | [2] -21.7% | [3] -25.6% | [4] 15.9% | [5] -19.9% | [6] -19.3%

Cn1c(-c2ccccc2)cc(=O)cc1-c1ccccc1
inactive: [1] -22.9% | [2] 13.1% | [3] -10.2% | [4] -1.25% | [5] -4.45% | [6] -19.2%

C1CCCC(N2N=NC3C4CC(C5N=NN(C6CCCCCC6)C45)C32)CC1 (stereo unspecified)
inactive: [1] 12.8% | [2] 17.5% | [3] 7.65% | [4] 64.8% | [5] -8.55% | [6] 11.7%

CCn1c(C)nc2c(N)cccc2c1=O
inactive: [1] 24.4% | [2] -4.75% | [3] -7.9% | [4] -6.6% | [5] -11% | [6] 2.75%

NOCCCCON
inactive: [1] -5.05% | [2] -6.8% | [3] 8.95% | [4] -66.8% | [5] 0.25% | [6] -7.05%

CCOC(=O)N1CCN(C(=O)OCC)C(C)C1 (stereo unspecified)
inactive: [1] 4.45% | [2] -0.7% | [3] -8.8% | [4] -20.1% | [5] 6.35% | [6] -8.6%

Cc1cc(=O)[nH]c(NNC(C#N)c2ccccc2O)n1 (stereo unspecified)
inactive: [1] -19.3% | [2] -27.9% | [3] -22.1% | [4] -12% | [5] 1.5% | [6] -34.8%

O=c1c(Br)c(-c2ccccc2Br)[nH]c2ccccc12
inactive: [1] -1.25% | [2] 13.7% | [3] 11.3% | [4] 0.4% | [5] -3.45% | [6] -13.9%

CC(C)c1ccc(/C=N\N(C)C)cc1
inactive: [1] 2.3% | [2] 2.05% | [3] -13.8% | [4] -5.6% | [5] -2.9% | [6] -1.75%

CN(C)c1ccc(/C=C(\C#N)c2cccc(Br)c2)cc1
inactive: [1] -2.45% | [2] -7.3% | [3] 3.1% | [4] -11.3% | [5] 12.1% | [6] -0.05%

CN(C)c1ccccc1C(=O)N/N=C\c1ccc(O)c(O)c1
inactive: [1] 17.6% | [2] 14.2% | [3] 19.5% | [4] 5.75% | [5] 12.4% | [6] 22.2%

O=C1CCc2c(Cl)sc(Cl)c21
inactive: [1] 20.1% | [2] 5.5% | [3] 13.8% | [4] -32.2% | [5] 4.1% | [6] 9.95%

COC1=C(c2ccccc2)P(=O)(Cc2ccccc2)C2CCCC12 (stereo unspecified)
inactive: [1] 4.95% | [2] 21.4% | [3] 35.9% | [4] 7.6% | [5] 21.4% | [6] -17.3%

O=C(Cc1ccccc1)Nc1cccc2ccccc12
inactive: [1] 6.15% | [2] 1.7% | [3] 0.8% | [4] 1% | [5] 22.9% | [6] 0.9%

CN1C(=O)c2ccccc2NC(=O)C12O[C@@H]2c1cccc(O)c1 (stereo partly specified)
inactive: [1] 9% | [2] -0.55% | [3] 11.2% | [4] 8.9% | [5] 6.9% | [6] 8.05%

Cc1cccc(/C=C/c2csnn2)n1
inactive: [1] -25.1% | [2] -6.75% | [3] -8.4% | [4] 14.6% | [5] -6.05% | [6] -15.2%

O=C(Nc1nccs1)c1c(O)nc2sccn2c1=O
inactive: [1] 8.7% | [2] -33% | [3] 18.9% | [4] 22.4% | [5] 14.8% | [6] -12.6%

CCOC(=O)c1cccc(C(=O)OCC)n1
inactive: [1] 4.75% | [2] -2.35% | [3] 11.8% | [4] -1.65% | [5] 18.7% | [6] -14.6%

O=C1NC(N2CCCCC2)=N/C1=C\c1ccccc1
inactive: [1] 25.7% | [2] -8.45% | [3] -6.1% | [4] 23.7% | [5] -10.5% | [6] -16.4%

CCC(Cl)(c1ccccc1)C(O)C(=O)OC(C)C (stereo unspecified)
inactive: [1] 8% | [2] 2.65% | [3] 10.8% | [4] -2.35% | [5] -6.3% | [6] 11.8%

c1ccc(N=C(C(=Nc2ccccc2)c2ccccc2)c2ccccc2)cc1
inactive: [1] 4.7% | [2] 13.6% | [3] 3.65% | [4] -67.8% | [5] 4.65% | [6] -9.05%

CC(N)CCC(=O)O (stereo unspecified)
inactive: [1] -16.1% | [2] -27.4% | [3] -15.7% | [4] -27.2% | [5] -32.1% | [6] -31%

CC(C)C(=O)OC1CCCCC1Cc1ccccn1 (stereo unspecified)
inactive: [1] 21.1% | [2] -3.25% | [3] 29.1% | [4] -17% | [5] 24.1% | [6] -6.8%

CCN(CC)C(=S)SCCO
inactive: [1] -4.3% | [2] -11.2% | [3] 6.15% | [4] -9.7% | [5] -3.5% | [6] -1.65%

O=C(NC(=O)c1c(F)cccc1F)Nc1ccc(C(O)(C(F)(F)F)C(F)(F)F)cc1
inactive: [1] -33.2% | [2] 14.5% | [3] 10.2% | [4] 24.1% | [5] 6% | [6] 3.55%

Cc1ccc2nc[nH]c2c1
inactive: [1] 0.35% | [2] -21.9% | [3] -10.8% | [4] -11.4% | [5] 4.05% | [6] 14.6%

O=C(CC(C(=O)c1cccs1)c1ccsc1)c1ccc(Cl)s1 (stereo unspecified)
inactive: [1] -5.35% | [2] -15% | [3] -11.1% | [4] 4.2% | [5] -2.2% | [6] -5.05%

Cc1cc(S(=O)(=O)NC(=NCC(=O)NN)NN)c(S)cc1Cl
inactive: [1] -9.85% | [2] 2.65% | [3] -16.6% | [4] -6.95% | [5] 1.3% | [6] 15.4%
